# Source: PubChem BioAssay AID1347426 (Functional Genomics Laboratory (NCATS/FGL), 2020)
# Among all 31,000 sequences or so, about 1,400 (4.5%) were called active. This excerpt belongs to a sample that is enriched for actives. A number with no mark means an inactive call.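 The calls were made as follows: active = median seed-adjusted z-score above 1 or below -1; inactive = the rest.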
# Assay: Novel Modifiers of Survival Motor Neuron (SMN) Protein: Gene Identification via Genome-wide siRNA Screen;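 also: luminescence tracks full-length SMN protein made from the SMN2 reporter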
# Settings: HEK293T SMN2-luciferase reporter, siRNA knockdown, 72 h; actives lie on both sides
# How it was run: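 HEK293T cells stably expressing an SMN2 splicing/cDNA-luciferase reporter were reverse-transfected with a druggable-genome siRNA library and read by luminescence at 72 hours; hits defined by MAD score above 1.0 or below -1.0.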
row,Sequence,median seed-adjusted z-score
1,GCACUGUGCUUAAGCUGGATT against PKN1,-0.753
2,GGAAGUUCGCAGAAAAGUATT against PDIA5,0.989
3,CACGAAAUCAUGCAAAUCATT against RPL17,-0.13
4,GCUUCAGAGUCAACGGACATT against MICB,0.162
5,GAGUGUAACUGCAACCAGATT against NTNG2,0.403
6,GGUUGUAACUGCAAGAUCATT against TIMP3,-1.05 (active)
7,GAUGUUCCCUAUAUGCAAATT against CLDN10,0.0399
8,GUGGUGGGCUUAUCCUCUATT against NRXN3,0.897
9,GGACAGUAGUGUGCAACGATT against LRIT1,-0.611
10,GAUUGACCUGCGUUACGAATT against ADCK2,0.0823
11,GUGUCUCCAUAGUACGAGATT against ELP3,0.321
12,GGAACUACCAUGCAGGCUATT against ATP6V0B,0
13,GCAAAAUGAUCAUUAAUGATT against EIF3C,0.56
14,GUUUUGACCCUAUAGUUUATT against P2RY5,0.0278
15,GACUGAUGCUUUGACUGAATT against NPTX2,0.0558
16,GCCUGUGAAGUGAACCUGATT against TMPRSS6,1.29 (active)
17,CUUAAGAUCCCACACCUCATT against SLC39A4,0.0304
18,CGAGUACCGGGUCAAGAUATT against PLXND1,-0.064
19,GCUCUGUAAUAGUCGACUATT against TOPBP1,0.0888
20,GGAUCUGCAUAGUGACCAATT against PSMB1,-0.35
21,GAUACAUGAAGGUAUACAATT against POLR3G,-0.485
22,GGCCGUGUACUGUAUCAUUTT against NUP93,1.01 (active)
23,CGAUAUGGAAAAUCCCUAUTT against ANXA10,0.0445

row,Sequence,median seed-adjusted z-score
1,GGAGAGGGUUGACAAAGUATT against PCYT1A,0.0429
2,CGUGGUACCAGACAUCUGATT against CCL17,0.178
3,GGACUAUGCAAAGAAUCUATT against RPS6KB1,1.4 (active)
4,AGCAGGAUAUGAUCCGGAATT against SEC14L4,-0.714
5,GCUUCUCACGAGAUUGAAATT against SCARA3,-0.05
6,CGAUGGAGAUCAACGUGAATT against UBE2E2,-1.77 (active)
7,GGAGGACGGCUUCUACGAATT against KCNJ9,-0.0832
8,AGAUACUGGUAUUGCUCGATT against SNRPB,-3.17 (active)
9,CGAGUGAAGUGGGAUGAGATT against STARD5,-0.0333
10,GGUACCUGCUGAUUCAGAATT against SLC2A5,-0.429
11,GGGAGAGUGGUGAACGUAUTT against CBR1,-0.6
12,GCUACAUCGAGGACCUUAATT against SERPINB1,0.734
13,GCAACUUGUGAAUCUAGGATT against VCAM1,0.19
14,GGGAGAACGUGACCAUCUATT against ICAM5,-1 (active)
15,CAAGAUGCUGGAUAAGGAATT against GYS1,0.874
16,GGAUGGAAGAUAGCUUGAATT against CPEB4,-0.53
17,GGAAAGACAUGUAAGAGCATT against BMP8B,0
18,AGUGUACAAUCGAUAAAAATT against ESR2,-1.1 (active)
19,CAUACUCAUUCUUGCAAUATT against PHOSPHO2,-0.247
20,CAAUCAAAGGGAAACUUGATT against TPT1,0.236
21,GAAUUUGUAUGAGAGCAUUTT against CYTH3,0.196
22,AGUGUCUACUGUGAGAAUATT against TRAF4,-1.16 (active)
23,GACCGACUCAGAUAUCAUUTT against SNRPA,-2.09 (active)

row,Sequence,median seed-adjusted z-score
1,CUCCAUUCCUGGUAUAGAATT against XRCC5,-1.11 (active)
2,GGCUAUAGGGUGUAUAUUUTT against CDK8,-1.47 (active)
3,CCUCGACAGUGAAUGCAAATT against ABCF3,0.0759
4,CCCUGACUGCAACUGCUUUTT against LDLRAD2,-0.459
5,CAGGAUAUCGAAUCCCUAATT against PPFIA2,0.176
6,GAAUAUUCCUAUAGUGAUATT against MYOZ2,0.315
7,CAAGAUAUAUAUACGCCUATT against NPY1R,0.76
8,GCUUUACCUUGGACCUGAATT against MPL,-0.0153
9,GGACAUAAUGUAUUAUACUTT against DDHD1,0
10,GAAGAAACUUGUGAACGAATT against MX1,-1.49 (active)
11,AAAACUUACGAACAACAAATT against TBR1,-0.388
12,GGUGUAAUAAUGUCCUUUATT against SNRPF,-2.66 (active)
13,GGACACAUCUCGGACAGCATT against KLK9,-0.476
14,GCAACUCCAAUGUCAGUGATT against TAF9B,-0.0247
15,GAUAUGACCGCGAAACCAATT against RPA4,0.132
16,CACCGGAGGUUUAUCACAATT against AMDHD2,-0.0707
17,AGACCAUUGAGACCCGGAATT against PRPH,0
18,GGACAUCGCUAAACAGUUATT against TBC1D1,-0.359
19,GCCGCUUUCGGAAUAAGAUTT against DGKZ,0
20,CCUCGUUUGACAUCCACUATT against CTSD,-0.282
21,GCAUACGAUUUUAAGCGGATT against PTEN,-0.408
22,GGGACAUCCUUUCCGGAAATT against NDUFS3,-0.54
23,AGGUGUUCAUCGGCGUAAATT against GRHL3,-0.0434
